A short description of assay [1]: p53 stabilisation in HPV-positive human cells, imaging, p53-positive nuclei imaging, 24 h, 48 h (AID 1508601). To be noted: 24/48 h.
Assay [2] has as its target Cellular tumor antigen p53 (Homo sapiens) (UniProt P04637). The assay is described as above. The following applies: 24/48 h, stronger effect = higher value.
Setting [3] is: measured here: cell number at 24 h, Library stock concentration: 3.33 mM.
Where [4] appears, read: measured here: cell number at 48 h, Library stock concentration: 3.33 mM.
[5] abbreviates: Library stock concentration: 3.33 mM.
Setting [6] is: measured here: p53 positive nuclei at 24 h, Library stock concentration: 3.33 mM.
Setting [7] is: measured here: cell number at 24 h, concentration not given here.
Setting [8] is: measured here: cell number at 48 h, concentration not given here.
[9] abbreviates: measured here: p53 positive nuclei at 24 h, concentration not given here.
Where [10] appears, read: measured here: cell number at 24 h, Library stock concentration: 80 uM.
Where [11] appears, read: measured here: cell number at 24 h, Library stock concentration: 400 uM.
[12] abbreviates: measured here: cell number at 24 h, Library stock concentration: 2 mM.
Where [13] appears, read: measured here: cell number at 24 h, Library stock concentration: 10 mM.
[14] abbreviates: measured here: cell number at 48 h, Library stock concentration: 80 uM.
Setting [15] is: measured here: cell number at 48 h, Library stock concentration: 400 uM.
[16] abbreviates: measured here: cell number at 48 h, Library stock concentration: 2 mM.
[17] abbreviates: measured here: cell number at 48 h, Library stock concentration: 10 mM.
Setting [18] is: Library stock concentration: 80 uM.
The mark [19] stands for this setting: Library stock concentration: 400 uM.
[20] abbreviates: Library stock concentration: 2 mM.
The mark [21] stands for this setting: Library stock concentration: 10 mM.
The mark [22] stands for this setting: measured here: p53 positive nuclei at 24 h, Library stock concentration: 80 uM.
Where [23] appears, read: measured here: p53 positive nuclei at 24 h, Library stock concentration: 400 uM.
Where [24] appears, read: measured here: p53 positive nuclei at 24 h, Library stock concentration: 2 mM.
Where [25] appears, read: measured here: p53 positive nuclei at 24 h, Library stock concentration: 10 mM.

The campaign covered roughly 5,700 compounds. About 85 (1%) were called active. Cut-off read from the data, not from the text of the source: active = p53-positive nuclei above about 36% (passing the limit was not always enough); inactive = the rest. Only a selection was taken, and actives are over-represented in it overall.

Sequence of Cellular tumor antigen p53 (Homo sapiens) (P04637 whole entry, looked up): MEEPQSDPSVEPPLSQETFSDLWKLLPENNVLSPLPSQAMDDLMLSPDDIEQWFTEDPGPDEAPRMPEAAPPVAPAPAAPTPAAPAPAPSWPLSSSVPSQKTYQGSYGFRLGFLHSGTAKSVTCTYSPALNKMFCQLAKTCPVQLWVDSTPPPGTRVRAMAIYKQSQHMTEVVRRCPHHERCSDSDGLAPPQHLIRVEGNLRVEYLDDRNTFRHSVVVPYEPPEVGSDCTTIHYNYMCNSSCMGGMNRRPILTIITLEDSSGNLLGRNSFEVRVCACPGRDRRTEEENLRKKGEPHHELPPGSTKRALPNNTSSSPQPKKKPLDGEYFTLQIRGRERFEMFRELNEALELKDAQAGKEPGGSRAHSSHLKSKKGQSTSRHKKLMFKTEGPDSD

Turning to `CNC(=O)C(c1ccccc1)N1CCc2cc(OC)c(OC)cc2C1CCc1ccc(C(F)(F)F)cc1` (centres undefined), the nuclei count, normalised in assay [1] (setting [3]) amounted to 107%; in assay [1] (setting [4]), 104%. Besides, the results for the p53-positive nuclei, normalised in assay [2] (setting [5]) and in assay [2] (setting [6]) were -0.362% (inactive) and -0.539%, respectively.
In the case of `Cc1occc1C(=O)Nc1ccccc1C(=O)N(C)Cc1ccccn1`, the nuclei count, normalised is 96.8% in assay [1] (setting [7]) and 105% in assay [1] (setting [8]). The p53-positive nuclei, normalised in assay [2] (concentration not given here) was 0.23% (inactive); in assay [2] (setting [9]), 0.178%.
Taken in the same sequence, the figures for `O=C(c1ccccc1-c1nn[nH]n1)N1CCc2[nH]cnc2C1c1ccccn1` (centres undefined) were 101%, 107%, -0.169% (inactive) and -0.0711%.
Taken in the same sequence, the figures for `O=C(OC[C@@H]1O[C@H]1c1ccccc1)Oc1ccc([N+](=O)[O-])cc1` were 101%, 105%, -0.0534% (inactive) and -0.0466%.
With `O=C(Cc1ccc(-c2ccc(OCCN3CCOCC3)cc2)cn1)NCc1ccccc1`, the nuclei count, normalised was found to be 42.9% in assay [1] (setting [10]); 41.4% in assay [1] (setting [11]); 40% in assay [1] (setting [12]); 41.1% in assay [1] (setting [3]); 39.3% in assay [1] (setting [13]); 27.3% in assay [1] (setting [14]). Besides, the nuclei count, normalised is 26.6% in assay [1] (setting [15]), 28.3% in assay [1] (setting [16]), 30.8% in assay [1] (setting [4]) and 26.9% in assay [1] (setting [17]). Moreover, the p53-positive nuclei, normalised in assay [2] (setting [18]) is 3.36% (inactive); in assay [2] (setting [19]), 4.39% (inactive); in assay [2] (setting [20]) it was 2.81% (inactive); in assay [2] (setting [5]), 2.58% (inactive); in assay [2] (setting [21]) it was 4.55% (inactive); in assay [2] (setting [22]), -0.0362%. For the same compound, the p53-positive nuclei, normalised in assay [2] (setting [23]) was found to be 1.51%; in assay [2] (setting [24]), 1.32%; in assay [2] (setting [6]), 0.97%; in assay [2] (setting [25]) it was 1.31%.
`COCC(NC(=O)c1cnc(C)s1)C(=O)NC(COC)C(=O)NC(Cc1ccccc1)C(=O)C1(C)CO1` (centres undefined): the nuclei count, normalised in assay [1] (setting [3]) worked out at 50.4%; in assay [1] (setting [4]), 40.7%. Moreover, the values for the p53-positive nuclei, normalised in assay [2] (setting [5]) and in assay [2] (setting [6]) were 96.5% (active) and 116%, respectively.
Taken in the same sequence, the figures for `COc1ccc(CC(NC(=O)C(C)NC(=O)CN2CCOCC2)C(=O)NC(Cc2ccccc2)C(=O)[C@]2(C)CO2)cc1` (some centres undefined) were 46%, 38.7%, 106% (active) and 126%.
On to `CC(C)CC(CC(=O)NO)C(=O)NC(Cc1ccc2ccccc2c1)C(=O)NC(C)C(=O)NCCN` (centres undefined), for which the nuclei count, normalised in assay [1] (setting [3]) came to 109%; in assay [1] (setting [4]) it was 104%. Besides, the values for the p53-positive nuclei, normalised in assay [2] (setting [5]) and in assay [2] (setting [6]) were 0.0444% (inactive) and -0.208%, respectively.
As to `CSCCC(NC=O)C(=O)NC(CC(C)C)C(=O)NC(Cc1ccccc1)C(=O)O` (centres undefined), the nuclei count, normalised in assay [1] (setting [10]) stood at 96%; in assay [1] (setting [11]) it was 92.8%; in assay [1] (setting [12]), 99%; in assay [1] (setting [13]), 101%; in assay [1] (setting [14]) it was 97.1%; in assay [1] (setting [15]), 91.9%. Moreover, the figures for the nuclei count, normalised in assay [1] (setting [16]) and in assay [1] (setting [17]) were 96.7% and 99.8%, respectively. Moreover, the p53-positive nuclei, normalised was -0.172% (inactive) in assay [2] (setting [18]); -0.159% (inactive) in assay [2] (setting [19]); -0.166% (inactive) in assay [2] (setting [20]); -0.212% (inactive) in assay [2] (setting [21]); -0.106% in assay [2] (setting [22]); -0.0972% in assay [2] (setting [23]). The results for the p53-positive nuclei, normalised in assay [2] (setting [24]) and in assay [2] (setting [25]) were -0.166% and -0.105%, respectively.
Take `CC(C)CC(NC(=O)C(CCc1ccccc1)NC(=O)CN1CCOCC1)C(=O)NC(Cc1ccccc1)C(=O)NC(CC(C)C)C(=O)[C@@]1(C)CO1` (some centres undefined): the values for the nuclei count, normalised in assay [1] (setting [3]) and in assay [1] (setting [4]) were 36.4% and 30.5%, respectively. Moreover, the p53-positive nuclei, normalised in assay [2] (setting [5]) was 104% (active); in assay [2] (setting [6]) it was 117%.
For the compound `CC(C)CC(C(=O)NC(Cc1ccc(OCc2ccccc2)cc1)C(=O)NC(C)(C)C)N(C)Cc1ccc(C(C)(C)C)cc1` (centres undefined), the nuclei count, normalised was found to be 108% in assay [1] (setting [10]); 108% in assay [1] (setting [11]); 110% in assay [1] (setting [12]); 113% in assay [1] (setting [13]); 103% in assay [1] (setting [14]); 105% in assay [1] (setting [15]). The nuclei count, normalised worked out at 103% in assay [1] (setting [16]) and 109% in assay [1] (setting [17]). The p53-positive nuclei, normalised in assay [2] (setting [18]) was 0.116% (inactive); in assay [2] (setting [19]) it was -0.221% (inactive); in assay [2] (setting [20]), 0.074% (inactive); in assay [2] (setting [21]), -0.262% (inactive); in assay [2] (setting [22]), -0.0604%; in assay [2] (setting [23]) it was -0.22%. In addition, the p53-positive nuclei, normalised in assay [2] (setting [24]) is -0.108%; in assay [2] (setting [25]), -0.169%.

(Values after PubChem BioAssay AID1508601 (ICCB-Longwood Screening Facility, Harvard Medical School, 2020).)
